Sampled rows, rich in hits. Any-hit rate of the full collection: about 6.3%.
RORg inh – inhibitors of mouse ROR gamma transcriptional activity | 5.4% of 310,000 active | P51450 | AID 2551 | Drosophila S2 Gal4-RORgamma UAS-luciferase reporter, 20 h | Potency, µM (series often up to 53.6 µM), for the others: at the highest dose activity change, negative = inhibition, actives largely listed as inhibitors; note: % is set by controls: 0 for no effect and ±100 for the full control effect; nearly all actives have a fitted effect of over 60% in size
Target sequence (P51450 whole entry, looked up, the tested form may be a part): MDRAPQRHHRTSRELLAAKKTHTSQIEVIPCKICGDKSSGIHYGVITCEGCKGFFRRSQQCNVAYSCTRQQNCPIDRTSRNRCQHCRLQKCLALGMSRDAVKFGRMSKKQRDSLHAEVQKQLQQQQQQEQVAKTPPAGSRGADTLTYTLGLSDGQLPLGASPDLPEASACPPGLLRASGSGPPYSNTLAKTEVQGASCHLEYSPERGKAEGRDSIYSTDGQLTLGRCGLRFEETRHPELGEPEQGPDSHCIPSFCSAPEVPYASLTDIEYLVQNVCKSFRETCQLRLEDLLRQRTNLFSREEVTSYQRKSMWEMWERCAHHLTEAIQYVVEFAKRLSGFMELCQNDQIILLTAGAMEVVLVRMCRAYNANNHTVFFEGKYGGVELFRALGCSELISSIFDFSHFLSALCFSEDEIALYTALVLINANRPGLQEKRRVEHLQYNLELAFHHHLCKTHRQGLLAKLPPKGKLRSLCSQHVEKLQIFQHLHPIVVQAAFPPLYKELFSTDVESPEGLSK
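Luciferase reporter read in Schneider cells carrying Gal4-RORγ (mouse) and UAS-Photinus luciferase; cells given compound 1 h before 700 uM copper sulfate induction, then incubated 20 h at ambient temperature.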
HepG2 tox – kills HepG2 cells in TGF-b inhibitor counter-screen | HepG2 CAGA-GFP viability, ATP luminescence, 18 h | 0.76% of 410,000 active | Potency, µM (highest dose often 46.1 µM), for the others: at the highest dose activity change, negative = cytotoxicity, usual class: cytotoxic
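HepG2 CAGA-GFP cells (1000/well, DMEM with 1% FBS) received compound, then TGF-beta at 500 pg/mL final, and were incubated 18 hours at 37 degrees C. Viability was read by CellTiter-Glo luminescence. Media-only wells were set as complete cell-killing and DMSO as no toxicity.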
VP16 counter – inhibits Gal4-VP16 luciferase reporter, ROR gamma counter-screen. Drosophila S2 Gal4-VP16 UAS-luciferase, luminescence, 20 h. 3.5% of 310,000 active. Potency, µM (series often up to 53.6 µM), inactives show at the top dose activity, negative = inhibition, usual class: inhibitors;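 note: Gal4-VP16 expression switched on by copper sulfate through the metallothionein promoter; % is set by controls: 0 for no effect and ±100 for the full control effect; nearly all actives have a fitted effect of over 50% in size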
S2 tox – viability counter-screen for ATXN expression inhibitors | S2 cells (HEK-293 line with an ATXN2-luciferase reporter) viability, CellTiter-Fluor protease fluorescence, 24 h | Potency, µM (series often up to 56.7 µM), hits mostly cytotoxic | 0.49% of 400,000 active | AID 651635; note: nearly all actives have a fitted effect of over 40% in size
ATXN2 expr inh – ATXN2 expression inhibition. HEK-293 ATXN2-luciferase reporter, luminescence, 24 h. Potency, µM (highest dose often 57 µM), for inactives: top-dose activity change, negative = inhibition, most hits filed as inhibitors. 0.72% of 360,000 active. AID 1745845; note: % is set by controls: 0 for no effect and ±100 for the full control effect; nearly all actives have a fitted effect of over 55% in size
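ATXN2-luciferase reporter cells (luciferase flanked by upstream and downstream ATXN2 gene portions) were treated 24 h at 37 °C with compounds at up to 57 uM. SteadyGlo luminescence gave expression; GF-AFC fluorescence gave viability.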
TGFb SMAD3 inh – inhibitors of TGF-b signaling; Potency, µM (top dose mostly 46.1 µM), for inactives: top-dose activity, negative = inhibition, actives largely listed as inhibitors; 1.2% of 410,000 active; HepG2 CAGA-GFP TGF-b/SMAD3 reporter, GFP fluorescence, 18 h; TGF-beta stimulated, 500 pg/mL final; note: % is set by controls: 0 for no effect and ±100 for the full control effect; nearly all actives have a fitted effect of over 65% in size
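Inhibition was scored as loss of TGF-beta-induced (500 pg/mL final, 18 hours, 37 degrees C) GFP in HEPG2 cells carrying a CAGA-GFP reporter, in DMEM with 1% FBS. Well GFP was summed per cell; Activity was normalised to unstimulated and stimulated DMSO wells, then concentration-response fitting.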
The depositor's hits bear a star; ! = repeats disagree; [ ] = dose if it differs, or a comment. Calls come from the whole dose curve; as a rule, active = well fitted curve in the direction sought with a large enough effect; inconclusive = small, poorly fitted or top-dose-only effect, or another doubt; inactive = no such curve, though single readings can be large; an effect the other way counts as inactive or inconclusive. Potency is the fitted concentration of half-maximal effect.

Results for Cc1nnn(-c2nonc2N)c1C(=O)N/N=C/c1ccccc1O ?
RORg inh: 1.3µM*; HepG2 tox: -23%; VP16 counter: 2.8µM*; S2 tox: inactive; ATXN2 expr inh: -24%; TGFb SMAD3 inh: -4%

Results for C[C@H](NC(=O)c1nc[nH]c1C(=O)NCC(=O)OCc1ccccc1)c1ccccc1 ?
RORg inh: 14µM*; HepG2 tox: 0%; VP16 counter: inconclusive; S2 tox: inactive; ATXN2 expr inh: -21%; TGFb SMAD3 inh: -6%

Results for CC(=O)N(c1ccccc1C)C1CCCC1 ?
RORg inh: -26%; HepG2 tox: 21%; VP16 counter: -7%; S2 tox: inactive; ATXN2 expr inh: 6%; TGFb SMAD3 inh: -1%

What do the screens show for `Cn1c(N)c(C(=O)CSc2nc3ccccc3c(=O)n2Cc2ccccc2)c(=O)n(C)c1=O`?
RORg inh: -36%; HepG2 tox: 2%; VP16 counter: -1%; S2 tox: inactive; ATXN2 expr inh: 7%; TGFb SMAD3 inh: -2%

Results for CCC1=NN(C(=O)c2ccccc2O)C(O)(c2ccccc2)C1 (configuration not stated) ?
RORg inh: 5µM*; HepG2 tox: 14µM*; VP16 counter: 7.9µM*; ATXN2 expr inh: -39%; TGFb SMAD3 inh: 13µM*

What do the screens show for `O=C(O)c1ccc(OCCCCCCOC2CCCCO2)cc1` (configuration not stated)?
RORg inh: -13%; HepG2 tox: -12%; VP16 counter: 2%; S2 tox: inactive; ATXN2 expr inh: -6%; TGFb SMAD3 inh: 2%

How did C[C@@H]1CN(Cc2ccc(F)cc2)[C@@H](C)CN1C(=O)c1cc2c(C(=O)C(=O)N(C)C)cn(C)c2cc1Cl do in these assays?
ATXN2 expr inh: -17%

What do the screens show for `COc1ccc(CCNC(=O)C(=O)NCC2OCCN2S(=O)(=O)c2ccc(Br)cc2)cc1OC` (configuration not stated)?
RORg inh: inconclusive; HepG2 tox: -14%; VP16 counter: 7.9µM*; S2 tox: inactive; ATXN2 expr inh: -2%; TGFb SMAD3 inh: 0%

How did CC(C)(C)OC(=O)NCc1ccc(CNC(=O)c2nc[nH]c2C(=O)NCc2ccccc2)cc1 do in these assays?
HepG2 tox: 9%; S2 tox: inconclusive; ATXN2 expr inh: -23%; TGFb SMAD3 inh: inconclusive

How did Cc1ccc2c(c1)-c1c(c(C(=O)N3CCN(c4cc(C)ccc4C)CC3)nn1C)CS2 do in these assays?
HepG2 tox: -54%; TGFb SMAD3 inh: -23%

Results for COc1ccc(-c2nc(CCNC(=O)Cc3ccc(F)cc3)cs2)cc1 ?
HepG2 tox: -12%; TGFb SMAD3 inh: -25%

Results for CCOc1cc(CNc2ccccc2)cc(Br)c1OCc1ccc(F)cc1 ?
RORg inh: 24%; HepG2 tox: -1%; VP16 counter: -1%; S2 tox: inactive; ATXN2 expr inh: -1%; TGFb SMAD3 inh: -6%

What do the screens show for `O=C(NCCc1nnc2n1CCN(CC1CC=CCC1)CC2)c1ccc(F)cc1` (configuration not stated)?
S2 tox: inactive

How did COc1ccc(Cl)cc1NC(=S)N(CCCN1CCOCC1)Cc1cn(C)c2ccccc12 do in these assays?
RORg inh: 13µM*; HepG2 tox: -8%; VP16 counter: inconclusive; S2 tox: inactive; ATXN2 expr inh: 1%; TGFb SMAD3 inh: inconclusive

Results for O=C1NC2(CCCCC2)Cc2ccccc21 ?
RORg inh: 21%; HepG2 tox: 1%; VP16 counter: 5%; S2 tox: inactive; ATXN2 expr inh: 6%; TGFb SMAD3 inh: -1%

Results for S=C1SCN(Cc2ccco2)CN1Cc1ccco1 ?
RORg inh: 2.5µM*; HepG2 tox: -67%; VP16 counter: 3.2µM*; S2 tox: inconclusive; ATXN2 expr inh: -1%; TGFb SMAD3 inh: inconclusive

Results for C=C(C)CSc1cc(C)c(C#N)c2nc3ccccc3n12 ?
RORg inh: inconclusive; HepG2 tox: -19%; VP16 counter: 4µM*; ATXN2 expr inh: -22%; TGFb SMAD3 inh: -19%

Results for Cc1cccc(-n2nnc(-c3nc(-c4cccs4)no3)c2N)c1 ?
HepG2 tox: 15%; S2 tox: inactive; ATXN2 expr inh: 36%; TGFb SMAD3 inh: 21%

How did CNC(=O)COc1ccc(Nc2nnc(-c3ccc(C)c(S(=O)(=O)NC(C)(C)C)c3)c3ccccc23)cc1 do in these assays?
HepG2 tox: -1%; S2 tox: inactive; ATXN2 expr inh: -26%; TGFb SMAD3 inh: 17%

Results for CCc1ccc(NC(=S)Nc2ccc3[nH]c(=O)[nH]c3c2)cc1 ?
RORg inh: 13µM*; HepG2 tox: -28%; VP16 counter: -65%; S2 tox: inactive; ATXN2 expr inh: 24%; TGFb SMAD3 inh: -1%

What do the screens show for `Cc1cccc(NC(=S)NNC(=O)c2ccc3c(c2)OCO3)c1`?
RORg inh: -39%; HepG2 tox: -28%; VP16 counter: inconclusive; S2 tox: inactive; ATXN2 expr inh: 59%; TGFb SMAD3 inh: -29%

How did COCC1CCCN(Cc2ccc3c(c2)CN(C(=O)c2ccc(-n4cccn4)cc2)CCO3)C1 (configuration not stated) do in these assays?
S2 tox: inactive

What do the screens show for `COc1cc(NC(=O)Cn2ncc(Cl)c(Cl)c2=O)c(C)cc1[N+](=O)[O-]`?
RORg inh: 2µM*; HepG2 tox: -26%; VP16 counter: 7.1µM*; S2 tox: 17µM*; ATXN2 expr inh: 27µM*; TGFb SMAD3 inh: inconclusive

What do the screens show for `CN1CCCC1CCNc1ccc2oc3ccccc3c(=O)c2c1` (configuration not stated)?
RORg inh: 8.9µM*; HepG2 tox: -16%; VP16 counter: inconclusive; S2 tox: inconclusive; ATXN2 expr inh: inconclusive; TGFb SMAD3 inh: -10%

What do the screens show for `N#Cc1c(Cl)nsc1NC(=O)c1ccccc1`?
RORg inh: 8.9µM*; HepG2 tox: -41%; VP16 counter: 4µM*; S2 tox: inactive; ATXN2 expr inh: 0%; TGFb SMAD3 inh: 3.5µM*

How did Cc1ccc2c(CN(C)Cc3ccccc3)cc(=O)oc2c1C do in these assays?
RORg inh: inconclusive; HepG2 tox: 1%; VP16 counter: -5%; ATXN2 expr inh: 203%; TGFb SMAD3 inh: -6%

How did C[C@H](NC(=O)c1nc[nH]c1C(=O)NCC(=O)OCc1ccccc1)C(=O)OCc1ccccc1 do in these assays?
RORg inh: inconclusive; HepG2 tox: -11%; VP16 counter: -17%; S2 tox: inactive; ATXN2 expr inh: 0%; TGFb SMAD3 inh: -23%

Results for CC(C)CC(CC(C)C)=NNC(=O)c1ccc2c(c1)OCO2 ?
RORg inh: 13µM*; HepG2 tox: -22%; VP16 counter: 5%; S2 tox: inactive; ATXN2 expr inh: 12%; TGFb SMAD3 inh: 3%
